PostGolgi yeast = phenotypic screen on post-Golgi transport, primary screen; actives 0.9% (n = 98,000); inhibition, % at 10 µM; post-Golgi transport phenotypic cell assay; AID 739, 2007;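 further: yeast cells grown in 1536-well plates; yeast grown about 18 h at 30C before absorbance read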
CYP2C9 inhib = blockers of cytochrome P450 2C9 activity – biochemical, luminescence, ADME assay, primary screen; actives 20% (n = 96,000); inhibition, % at 5 µM; CYP2C9 Supersomes, luciferin-H conversion; P11712;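 active means blocking of liver enzyme CYP2C9 beyond about 50% at 5 µM, limit read from the data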
Target sequence (P11712 whole entry, looked up): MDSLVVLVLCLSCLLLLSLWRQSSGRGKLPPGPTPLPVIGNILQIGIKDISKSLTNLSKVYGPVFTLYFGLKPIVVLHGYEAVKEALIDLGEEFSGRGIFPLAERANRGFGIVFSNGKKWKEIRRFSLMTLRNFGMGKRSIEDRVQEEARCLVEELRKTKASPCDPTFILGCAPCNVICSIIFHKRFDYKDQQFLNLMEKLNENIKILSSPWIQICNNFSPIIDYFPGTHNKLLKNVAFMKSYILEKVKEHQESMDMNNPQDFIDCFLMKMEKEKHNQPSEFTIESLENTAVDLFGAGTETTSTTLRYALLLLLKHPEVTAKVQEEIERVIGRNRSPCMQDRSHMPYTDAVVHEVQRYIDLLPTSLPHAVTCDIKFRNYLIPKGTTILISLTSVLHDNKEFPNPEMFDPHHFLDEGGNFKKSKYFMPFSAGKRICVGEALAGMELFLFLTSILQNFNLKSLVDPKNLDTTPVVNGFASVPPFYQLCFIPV
CYP2C19 activ = human CYP2C19 activators, primary screen, biochemical, luminescence. recombinant CYP2C19, luciferin-H EGE luminescence; hits give high values; 0 = fully inhibited enzyme, 1 = untreated enzyme. Cytochrome P450 2C19 (Homo sapiens), P33261. activation factor at 5 µM. 96,000 tested, under 10 active;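 active means activation factor of at least 2 at 5 µM in the primary screen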
CYP2C19 inh = blockers of cytochrome P450 2C19 activity – biochemical, luminescence, ADME assay, primary screen | inhibition, % at 5 µM | CYP2C19 Supersomes, luciferin-H EGE luminescence, 30 min | actives 21% (n = 96,000);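 active means CYP2C19 inhibition above a set limit at 5 µM in the primary screen, cut at about 50% in these data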
CYP2C9 act = human CYP2C9 activators, primary screen, biochemical, luminescence | activation factor at 5 µM | recombinant CYP2C9, luciferin-H conversion; hits give high values; factor 1 = untreated enzyme, 0 = blocked | actives 1.4% (n = 96,000) | Cytochrome P450 2C9 (Homo sapiens), P11712;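 active means activation factor of 2 or more for CYP2C9 at a 5 µM dose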
PostGolgi ctrl = growth inhibition of yeast control strain, primary screen, counter-screen for post-Golgi transport modulator project; efflux-deficient yeast background strain, growth absorbance A615, 16 h; inhibition, % at 10 µM; actives 5% (n = 98,000); AID 738, 2007
A number is an active result; – = inactive; · = no result given. Sampled rows, rich in hits. Any-hit rate of the full collection: about 32%. Unless noted, no stated cut-off is given here; in the data, active means inhibition above about 30%; inactive means the rest.

SMILES | PostGolgi yeast | CYP2C9 inhib | CYP2C19 activ | CYP2C19 inh | CYP2C9 act | PostGolgi ctrl
N#Cc1nc(Cc2cccc3ccccc23)oc1NCCCn1ccnc1 | – | 97 | – | 98 | – | –
O=C(NCc1cccnc1)C1CC(=O)N(CCc2ccccc2)C1 (stereo not given) | – | – | – | 80 | – | –
CCN(C(=O)CSc1ncccc1C(=O)OC(C)C)c1cccc(C)c1 | – | – | – | 53 | – | –
COC(=O)c1ccc(Cc2ccc(C(=O)OC)o2)o1 | – | – | – | – | – | 36
CCSc1nc(O)c(Cc2ccccc2)c(=O)[nH]1 | – | – | – | – | – | –
COc1ccc(NC(=O)CSc2nc(N)c(C#N)cc2C#N)cc1 | – | – | – | – | – | –
CC(=O)Nc1ccc(NC(=O)/C(Cl)=C/c2ccccc2)cc1 | – | – | – | – | – | –
O=C(NCCc1ccccc1)c1ccc(Br)o1 | – | – | – | 51 | – | –
CCOC(=O)c1c(C)oc2ccc(OCC(=O)C(C)(C)C)cc12 | – | 72 | – | 65 | – | –
O=C(NCc1cccnc1)/C(=N\O)c1ccccc1 | – | – | – | – | – | –
O=C(CC(=O)Nc1ccccn1)Nc1ccccn1 | – | – | – | – | – | –
CCCc1[nH]nc2c1C(c1ccc(O)cc1OCC)C(C#N)=C(N)O2 (stereo not given) | – | 53 | – | 76 | – | –
COc1cccc(-c2cc(C(=O)NC3CCCC3)no2)c1 | – | – | – | 80 | – | –
COc1ccc(NC(=O)Cn2nnc(-c3ccccc3F)n2)cc1 | – | – | – | – | – | –
CCc1c(C)nc2ncnn2c1N1CCC(C(=O)N2CCN(c3ccc(F)cc3)CC2)CC1 | – | – | – | 61 | – | –
O=C(O)c1ccccc1NS(=O)(=O)c1cccc2cccnc12 | – | – | – | – | – | –
CCN1CCN(C(=O)c2ccc(CS(=O)(=O)Cc3ccccc3F)o2)CC1 | – | – | – | – | – | –
CCn1c(SCC(=O)Nc2nc3ccc(C)cc3s2)nc2c(c1=O)SC(C)C2 (stereo not given) | – | 77 | – | 69 | – | 84
COc1cc2c(cc1OC)C(C)N(C(=O)Cn1ncc3c1-c1cc(C)ccc1OC3)CC2 (stereo not given) | – | – | – | – | – | –
Cc1ccc(C2C3=C(CCCC3=O)Nc3nc(SCC(=O)NCc4ccco4)[nH]c(=O)c32)cc1 (stereo not given) | – | – | – | – | – | –
COc1ccc(C2C(C#N)=C(N)N(c3sc4c(c3C#N)CCCC4)C3=C2C(=O)CC(C)(C)C3)cc1OC (stereo not given) | – | 86 | – | 62 | – | –
CN=C(Nc1cc(C)nn1-c1ccccc1)c1ccccc1 | – | – | – | 81.1 | – | –
N#C/C(=C\N1CCN(Cc2ccc3c(c2)OCO3)CC1)c1nc2ccccc2s1 | – | – | – | 89 | – | –
COc1cc(C(=O)NCc2nnc(SCC(=O)Nc3cc(C)cc(C)c3)o2)cc(OC)c1OC | – | – | – | – | – | –
Cc1cc2ccccc2n1CCNC(=O)Cc1cccc2ccccc12 | – | – | – | – | – | –
SMILES | PostGolgi yeast | CYP2C9 inhib | CYP2C19 activ | CYP2C19 inh | CYP2C9 act | PostGolgi ctrl
Oc1ccccc1-c1nc2cnccn2c1Nc1ccc2c(c1)OCCO2 | – | 94 | – | 92 | – | –
O=C(Nc1nnc(Cc2ccccc2)s1)c1ccco1 | – | – | – | – | – | –
CCOC(=O)CSC(CC)C(=O)Nc1nnc(C(C)C)s1 (stereo not given) | – | · | · | · | · | –
CN(C)N1C(N)=C(C#N)C(c2cccnc2)C2=C1CC(C)(C)CC2=O (stereo not given) | – | – | – | – | – | –
COC(=O)Nc1ccc(S(=O)(=O)Nc2ccc(O)cc2)cc1 | – | · | · | · | · | –
COc1ccc(NC(=O)C2CC(c3ccc(OC)c(OC)c3)=NO2)cc1OC (stereo not given) | – | – | – | – | – | –
O=C1CCCCC(=O)N(c2ccccc2)c2ccccc21 | – | – | – | – | – | 32
Cn1c(SCC(=O)NC(C)(C)C)nnc1-c1cnccn1 | – | – | – | – | – | –
O=C(Cc1nn[nH]n1)NCc1ccccc1Cl | – | – | – | – | – | –
Nc1ccc(C23CC4CC(CC(CO)(C4)C2)C3)cc1 | – | – | – | 71.3 | – | –
CN(CC(=O)Nc1ccncc1)S(=O)(=O)c1ccc(Cl)cc1 | – | 80.1 | – | 100.0 | – | –
Cc1cccc(C2Nc3ccccc3C(=O)N2c2ccccc2)n1 (stereo not given) | 30.5 | 69.5 | – | 70.8 | – | –
Cc1onc(-c2c(F)cccc2Cl)c1C(=O)OCC(=O)Nc1c(C)n(C)n(-c2ccccc2)c1=O | – | – | – | – | – | –
O=C(CCN1CCN(c2ccc(Cl)cc2)CC1)Nc1nccs1 | – | – | – | – | – | –
O=C(NCc1cccc(CNC(=O)c2ccco2)c1)c1ccco1 | – | – | – | – | – | –
O=C1c2ccccc2-c2onc3c(Oc4ccccc4)cc(O)c1c23 | – | 68 | – | – | – | –
CN(C)S(=O)(=O)c1cccc(C(=O)Nc2ccccc2Cl)c1 | – | – | – | – | – | –
CC(=O)O/N=C/c1c(N2CCOCC2)n(C)c2ccccc12 | – | – | – | – | – | –
COc1ccc(OC)c(NC(=O)C2CCCC2)c1 | – | – | – | – | – | –
O=C(Nc1cccc(NC(=O)c2nccc3ccccc23)c1)c1ccco1 | · | – | – | – | 2 | ·
COc1ccc(CCn2nnnc2C(C(C)C)N2CCN(c3ncccn3)CC2)cc1OC (stereo not given) | – | 71.7 | – | – | – | 35.5
O=C(c1ccccc1)N1CCCC(c2ccc(Cl)cc2)=N1 | – | – | – | 57 | – | –
Clc1ccc(Cn2ncc3c(N4CCCC4)ncnc32)cc1 | – | – | – | – | – | –
CC(=O)/C(=C\Nc1ccc(OCc2ccccc2)cc1)c1ccccc1 | – | 85 | – | – | – | –
O=C(Nc1ccc2c(c1)OCCO2)c1ccc(NC(=O)C2CCCO2)cc1 (stereo not given) | – | – | – | – | – | –
O=S(=O)(c1cccc(S(=O)(=O)N2CCCC2)c1)c1cccc(S(=O)(=O)N2CCCC2)c1 | – | – | – | – | – | –
COC(=O)c1c(C)[nH]c(C(=O)CSc2ccc(Cl)cc2)c1C | – | 68 | – | – | – | –
O=C(CN1CCOc2ccccc21)NC1CCN(Cc2ccccc2)CC1 | – | – | – | – | – | –
CCc1nnc(SCc2ccc(C(=O)OC)o2)n1N | – | – | – | – | – | –
O=S(=O)(NCc1cc(-c2ccccc2Cl)no1)c1ccccc1 | – | – | – | 92 | 2.4 | –
